Assay results published in PubChem BioAssay (Tox21).
Records with an inconclusive call do not appear. Values without a mark were called inactive. Calls come from the whole dose curve.

Molecular target: Vitamin D3 receptor (Homo sapiens) (UniProt P11473)
Assay: qHTS assay to identify small molecule agonists of the vitamin D receptor (VDR) signaling pathway (AID 743222)
Settings: HEK293T VDR-UAS-bla, beta-lactamase FRET ratio, 16 h; series mostly up to 63.5 µM; activation: at the top concentration
Text: National Center for Advancing Translational Sciences [NCATS]
NIH Chemical Genomics Center [NCGC]
U.S. Environmental Protection Agency [EPA]
National Institutes of Environmental Health Sciences [NIEHS]
National Toxicology Program [NTP]
U.S. Food and Drug Administration [FDA]
The vitamin D receptor (VDR), a member of nuclear hormone receptor superfamily, plays a critical role in calcium homeostasis and bone metabolism. It is also involved in cell differentiation and growth, and thrombogenicity.
Tox21 Assay Protocol Summary:
VDR-bla cells were dispensed at 2,000 cells/6 uL/well into black wall/clear-bottom 1536-well plates using a Multidrop Combi (Thermo Fisher Scientific, Waltham, MA) dispenser. After the assay plates were incubated at a 37C and 5% CO2 for 4 h, 23 nL of compounds dissolved in DMSO, positive controls or DMSO only was transferred to the assay plate by a Pintool station (Kalypsys, San Diego, CA). The plates were incubated at 37C and 5% CO2 for 16 h. After 1 uL of LiveBLAzerTM B/G FRET substrate was added using a Bioraptr Flying Reagent Dispenser (FRD) workstation (Beckman Coulter, Indianapolis, IN, USA), the plates were incubated at room temperature for 2 h, and fluorescence intensity was measured by an Envision plate reader (PerkinElmer, Shelton, CT).
% is set by controls: 0 for no effect and ±100 for the full control effect.

Sequence of Vitamin D3 receptor (Homo sapiens) (P11473 whole entry, looked up): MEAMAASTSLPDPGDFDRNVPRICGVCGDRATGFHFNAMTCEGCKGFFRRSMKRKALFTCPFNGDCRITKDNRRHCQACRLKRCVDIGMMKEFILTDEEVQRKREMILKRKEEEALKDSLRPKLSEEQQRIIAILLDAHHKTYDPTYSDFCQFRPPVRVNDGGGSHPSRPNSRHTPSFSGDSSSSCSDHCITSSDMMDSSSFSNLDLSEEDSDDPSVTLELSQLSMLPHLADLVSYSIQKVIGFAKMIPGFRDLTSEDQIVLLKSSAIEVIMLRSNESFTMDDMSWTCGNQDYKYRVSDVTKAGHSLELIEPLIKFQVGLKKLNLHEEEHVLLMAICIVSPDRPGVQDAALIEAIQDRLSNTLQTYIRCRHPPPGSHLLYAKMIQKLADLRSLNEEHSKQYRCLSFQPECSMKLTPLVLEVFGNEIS

SMILES	activation
N#Cc1nc(Cl)c(Cl)c(Cl)c1Cl	4.47%
O=C1OC(=O)c2cc(-c3ccc4c(c3)C(=O)OC4=O)ccc21	-13.5%
CCCCCCCCCCCCCCCCC(C(=O)O)C(O)(CC(=O)O)C(=O)O (stereo not given)	8.56%
COc1c(Br)cc(Br)c(C)c1Br	-1.87%
CCCCCCCCOC(=O)c1cc(O)c(O)c(O)c1	-0.874%
CC(=O)[C@]1(O)Cc2c(O)c3c(c(O)c2[C@@H](O[C@H]2C[C@H](N)[C@H](O)[C@H](C)O2)C1)C(=O)c1ccccc1C3=O	-2.43%
SC1CCCCC1	0.968% [at 81.1 µM]
S=C1NC=NC2N=CNC12 (stereo not given)	-16.1%
O=C1CCC/C=C\CCCCCCCCCC1	-7.73%
CCCCCCCCCCCCN1CCCC1=O	6.58%
CN[C@H]1CC[C@@H](c2ccc(Cl)c(Cl)c2)c2ccc(S(N)(=O)=O)cc21	-8.95%
CC(O)(c1ccc(Cl)cc1)c1ccc(Cl)cc1	2.12%
O=C1OC(O)C(C(Cl)Cl)=C1Cl (stereo not given)	2.1% [at 81.1 µM]
CCCCCCCC/C=C\CCCCCCCC(=O)N(CCO)CCO	-21.9%
O=C(Nc1ccccc1)c1cc(Cl)ccc1O	-5.24%
CCC(C)(C)c1ccc(CC(C)CN2C[C@@H](C)O[C@@H](C)C2)cc1 (stereo not given in full)	-1.28%
CN1CCN(c2ccccc2/C=C2\SCCN(c3ccc(Cl)c(Cl)c3)C2=O)CC1	-0.727%
O=C(CCN1CCC(c2ccccc2)C1)c1ccc2c(c1)OCCO2 (stereo not given)	-14.9%
O=C1CCCCCCCCCCCCCC1	5.31%
CCCCC/C=C\C=C\C(=O)OCC	-10.6% [at 81.1 µM]
CN1CCN(CCCN2c3ccccc3Sc3ccc(Cl)cc32)CC1	-22.2%
COc1cccc(-c2ccc(/C=C\CN3CCCCCC3)cc2Cl)c1	-16.5%
c1ccc(-c2ccc(C(c3ccccc3)n3ccnc3)cc2)cc1 (stereo not given)	-6.14%
c1ccc2cc3c4ccccc4c4ccccc4c3cc2c1	-16.6% [at 81.1 µM]
CC(Cc1ccc(O)c(O)c1)C(C)Cc1ccc(O)c(O)c1 (stereo not given)	-8.7%
